Laboratory results reported in PubChem BioAssay AID1508600 (Functional Genomics Laboratory (NCATS/FGL), 2020).
Hit rate of the full screen: of about 53,000 sequences, about 3,700 (7%) were called active. Only a selection was taken, and actives are over-represented in it overall. Values without a mark were called inactive.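 How the source made its calls: active means gene knockdowns whose robust z-score for IL-1 alpha signal is at least 2 or at most -2, so actives lie on both sides; inactive means the rest.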

test: Components of the Cytosolic LPS Sensing Pathway: Gene Identification via Genome-wide siRNA Screen; settings: RAW264.7 macrophages, IL-1a HTRF, actives lie on both sides, screened at 100 nM (by protocol), cells primed 5 h with Pam3CSK4 first;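 further: robust z of the log signal after scaling to non-targeting control siRNA wells of the plate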
Method in brief: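 IL-1a HTRF of supernatants after 24 hour LipidA transfection of Pam3CSK4-primed (5 hours) RAW264.7 cells, 48h post-siRNA transfection (100 nM). Scores: percent of plate negative-control median, then log-based robust z-score.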

Row | Sequence | z-score
1 | GGAUAAAUGGUACAUUCAGTT against Coa7 | 0.958
2 | GCCAAAUAUUAUUCCUACATT against Sec63 | -0.282
3 | GCUCCAUGAAACCCACUCUTT against Zmiz1 | -0.656
4 | GCUUCAAGUCAACUUAGUCTT against Hal | 1.24
5 | GGCUAUACCCUGAAAUAUUTT against Slitrk4 | -0.00892
6 | GCAUAUGAUGGUCCUUACCTT against Cox6b1 | 0.019
7 | CCAAGCGAAAUCGAGGUGUTT against Omt2b | 0.931
8 | GGGUGAUGAUCUUCAGCAATT against Txnrd3 | -0.616
9 | CCUACAGUAUGUGGCAGAUTT against Grb7 | -1.49
10 | GCACAGACAUCUUUUGCCATT against Man2a2 | -1
11 | CCCUGAAGUUUAUGCAACATT against Ttyh2 | -3.02 (active)
12 | GGACACCAUUGGCUCCUUATT against Tmub1 | 1.63
13 | GGUUCUCUGAUACCCACUCTT against Mgat4e | 0.44
14 | GGCUCUGCUGGAUAUCAUGTT against Med24 | -1.08
15 | GGCAGAAUAUACUUGCCCUTT against Uevld | -0.156
16 | GGAGGUUACCUUCUACAGCTT against Cxcr2 | 0.694
17 | GGUAGAUGAACUUUAAAGATT against Syt13 | -0.846
18 | GGUGUGUUUGCUAUUUCCATT against Olfr259 | 0.4
19 | GAGUUCCAGUUUAUCCCUUTT against Klra1 | -2.06 (active)
20 | GCAGAAAAACAUCCACGACTT against Spn | -2.01 (active)
21 | GGGAGGAUACCUUCUAUGUTT against Atf6b | -0.43
22 | GGUGGUCUUUUCCCAGCAGTT against Msrb3 | 0.793
23 | GGAGCUACGAAGAGGAUCUTT against Wdr45b | -2.69 (active)

Row | Sequence | z-score
24 | GGCAAAGGCUAUCGCUCACTT against Smpd2 | -1.46
25 | GGAAUUGGUUCAGAAAUAUTT against Rtn4 | 3.09 (active)
26 | GCUGAAAUAGUUGCUAAAUTT against Usp6nl | 0.443
27 | GGUAUACUAACUUUUAAGGTT against Fmo1 | -0.228
28 | GGAAAGCUCUUUGUGUCGGTT against Gramd3 | -0.476
29 | CCGCACAAGAGGUAGAUACTT against Ddx5 | -2.56 (active)
30 | GGUAAAUGACAACUUUCUUTT against Slco6b1 | 2.92 (active)
31 | GGGUAAACUGUGGAGAAAUTT against Fam214b | -0.833
32 | CCGAUUUGGGUCAAUUUUATT against Usf3 | -0.047
33 | CCUAACAUAGUAUAGCCUUTT against Zfp868 | -0.0695
34 | GGUCGAGGACAAAAAAAAATT against Dner | -2.27 (active)
35 | GCCAUACACAGUGGCAUAATT against Zfp811 | 0.395
36 | GGACCGAUUAAGGAAGGAATT against Ppp1r1a | 2.49 (active)
37 | GGCAUGUAAUGAAUUCACATT against Pbx3 | -2.14 (active)
38 | GCUAUUUAGUUAGUUGUGUTT against Acbd3 | 0.334
39 | GCCAUUGGGUGUAACAUUUTT against Mpp6 | 3.35 (active)
40 | GAAAAAAUCUAUCUACCCUTT against Hoxb4 | -0.219
41 | GGCUGUAAGGGAACAGCUATT against Irf2bp1 | -0.615
42 | GCACAAUUUCGUGUGAGCUTT against Sfxn5 | 0.643
43 | CCUUGCACGACAUUUUACUTT against Idnk | 0.313
44 | GCUCGAUAUCACAGAGAUUTT against Ces5a | -0.177
45 | GGCCAUGUUCCACACAUUATT against Grm1 | 1.49
46 | GUCACUCUUUUUUAUGGAATT against Olfr485 | -1.48

Row | Sequence | z-score
47 | GGAUUGUUUAUCUGUCUUCTT against Cyp3a44 | -1.05
48 | GGUGUUAGCGAAAUGCUCATT against Prl7b1 | -0.875
49 | GGCAUGCCUGUUGCUAUGATT against Cyp3a44 | 0.182
50 | CCUUCUCAUAGUGAAAGUATT against Zkscan5 | 1.05
51 | GGAUGCUGAAGUGAAGGACTT against Myt1 | -0.157
52 | GGAAGAUCUACAUCGUGGGTT against Klhl26 | 0.341
53 | GGCAGAACACAGUUCGAUCTT against Tbcb | 0.165
54 | GCAACCAUUCUGGUAUUACTT against Zfp108 | 0.904
55 | GCAUUGGCAGACCCGAGUUTT against Pir | 0.238
56 | GGAAAGAAUUGAAUACUCGTT against Gpr89 | -0.279
57 | CGGCGUGUUUAUUUGCUAUTT against Rab27a | -1.38
58 | GGUUAACCUGAGAAAAAUGTT against Mkrn1 | 0.734
59 | UUCUAAUUGUCACUUGGUGTT against Olfr1474 | -0.133
60 | GGCCUGAAAAGACUGAUAATT against Vmn2r26 | 1.18
61 | GGUGUCUUUCUUCACUCUUTT against Olfr862 | 0.225
62 | GGAUACCACUUUAGAACCATT against Fgfr2 | 0.484
63 | GCACAAUUGGAAUUGUACATT against Ubqln2 | -2.18 (active)
64 | GCCAUUUGAAGUGUUUAAATT against Kctd12 | -0.103
65 | CCAAUCUUCUCCUCAAGACTT against Olfr101 | -0.0712
66 | GGAAUCACAAGGUAUUUUCTT against Spo11 | -0.237
67 | CCAAAGAGCGCAUGGCUCATT against Epn2 | -0.782
68 | CCUUCAAGAUAAAUUGACATT against Tango6 | 0.755
69 | GCUCAUGACACUCUUCCUGTT against Spib | 1.45
